Among the data in PubChem BioAssay AID504848 (National Center for Advancing Translational Sciences (NCATS), 2011) are Potency values, retold here.

Among all 2,300 compounds or so, about 1,400 (61%) were called active. Not shown: some 29% with an inconclusive outcome. Calls follow the shape of the dose curve; as a rule, active = well fitted inhibition curve with a large enough effect; inconclusive = small, poorly fitted or top-dose-only effect, or effect the other way; inactive = no such curve, though single readings can be large or run the other way. So high a share suggests a set chosen from earlier hits. The list shows a part of the results.
Potency is read from the fitted curve at half-maximal effect.

A short description of this experiment: Confirmation screen for delayed death inhibitors of the malarial parasite plastid, 96 hour incubation. Also: nearly all actives have a fitted effect of over 60% in size. Particulars: P. falciparum luciferase growth in erythrocytes; series mostly up to 28.7 µM. The gist of the method:
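Erythrocytes infected with luciferase-expressing P. falciparum (2% hematocrit, 0.1% parasitemia final) in RPMI 1640 with 0.5% Albumax, exposed to compounds 96 h at 37 C, 5% CO2. Growth inhibition read as decreased luciferase luminescence.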
Turning to `O=C(C#Cc1ccccc1)Nc1ccccc1F`, the Potency was 12.6 µM (active). For `Cc1cc(Cl)cc(C)c1OCCn1ccnc1` the value was 11.2 µM (active); for `Cn1c(Cc2cccc3ccccc23)nnc1SCc1ccc([N+](=O)[O-])cc1`, 12.6 µM (active).

Consider `CCn1c2ccccc2c2c3ncc4cccn4c3ccc21`, for which the Potency is 14.1 µM (active). As for `CSc1cccc(CN2CCC(Oc3cccc(C(=O)N4CCCC4)c3)CC2)c1`, the figure is 12.6 µM (active). For `O=C(Nc1ccccc1)C1=C[C@@H](C2CCCCC2)C[C@@H](OCc2ccc(CO)cc2)O1` the value was 10 µM (active). As for `CCOC(=O)CSc1nnc(NC(=O)c2cccc([N+](=O)[O-])c2)s1`, the figure is 11.2 µM (active); as for `O=C(c1cc(COc2cccc(C(F)(F)F)c2)on1)N1CCC(Oc2cccnc2)CC1`, 14.1 µM (active); as for `CN(CCNC(=O)c1ccc(CS(=O)(=O)c2ccc(Br)cc2)o1)CCc1ccccc1`, 2 µM (active). Consider `CC1CCCC(NC(=O)c2cc(-c3ccncc3)nc3ccccc23)C1C` (centres undefined), for which the Potency is 11.2 µM (active).

Take `CCCCCCn1ccc(=N)cc1`: the Potency was 3.55 µM (active). With `N=C1S/C(=C\c2ccco2)C(=O)N1c1nccs1`, the Potency is 12.6 µM (active). As for `Cc1c(OC(C)C(=O)NCC2CCC(C(=O)O)CC2)ccc2c1oc(=O)c1ccccc12` (centres undefined), the figure is 12.6 µM (active); as for `O=C(CCN1C(=O)/C(=C/c2ccccc2)SC1=S)NCCc1ccc(O)cc1`, “inactive”; as for `COc1cc(/C=C2\CC(C(C)(C)C)C/C(=C\c3cc(OC)c(OC)c(OC)c3)C2=O)cc(OC)c1OC` (centres undefined), 3.16 µM (active).

Turning to `CCOCCCNC(=O)/C(C#N)=C/c1ccc(-c2ccc(S(=O)(=O)N3CCOCC3)cc2)o1`, the Potency was 11.2 µM (active). On to `O=C(c1ccccc1Br)N1CCN(c2ccccn2)CC1`, for which the Potency entry is “inactive”. As for `Fc1ccc2cnc(-c3ccccc3)c(-c3ccc(C(F)(F)F)cc3)c2c1`, the Potency is 14.1 µM (active). As for `Cc1cccc[n+]1CC(=O)c1ccc(NC(=O)c2ccccc2)cc1`, the figure is 5.01 µM (active). As for `Cc1nn(C)c(C)c1C(C)NC(=O)c1ccc(OC2CCN(Cc3ccccn3)CC2)cc1` (centres undefined), the entry is “inactive”. As to `O=C(C1CC1)N1CCc2cc(Br)cc(S(=O)(=O)NCc3ccco3)c21`, the Potency was 11.2 µM (active). Turning to `Nc1c(C(=O)CSc2nc3ccccc3o2)c(=O)[nH]c(=O)n1C1CC1`, the Potency is 12.6 µM (active). As for `Cn1nnnc1Sc1ncnc2scc(-c3ccsc3)c12`, the figure is 3.98 µM (active).

Take `CN(C)S(=O)(=O)c1cccc(NC(=O)CSc2cccc3cccnc23)c1`: the Potency was 7.94 µM (active).

With `O=C(NNc1ccnc2cc(Cl)ccc12)C1CCCCC1`, the Potency was 0.282 µM (active).

With `Brc1c(CSc2nc3ccccc3s2)nc2ncccn12`, the Potency was 6.31 µM (active). As to `COC(=O)c1ccc(C2N=C(c3cccs3)CC(c3ccccc3O)N2)cc1` (centres undefined), the Potency was 5.62 µM (active). As for `CCc1c(C(=O)NCCc2cccc(C)c2)[nH]c(C)c1C(C)=O`, the figure is 12.6 µM (active); as for `O=C(NCc1ccccn1)Nc1cc(Cl)ccc1Cl`, 6.31 µM (active); as for `Cc1n[nH]c(=S)n(/N=C/c2ccccn2)c1=O`, “inactive”. As for `O=C(O)c1ccc(O)cc1O`, the figure is 2.51 µM (active); as for `Cc1cc(C)cc(NC(=O)c2cc(S(=O)(=O)NCc3ccco3)ccc2F)c1`, “inactive”. For `COc1cc(/C=C/C(=O)c2ccc(O)cc2)ccc1OCC#N` the value was 10 µM (active); for `Cc1ccc(Nc2nc(NCc3ccco3)c3ccccc3n2)cc1`, 2 µM (active); for `O=C(Nc1cccc([N+](=O)[O-])c1)c1ccc2nsnc2c1`, “inactive”. `CCc1nnc(NC(=O)CSc2nc3cccnc3n2C2CCCCC2)s1`: the Potency result is “inactive”. As for `Cc1ccc(Nc2cc(C)c3ccc(O)cc3n2)cc1C`, the figure is 0.126 µM (active); as for `CCOC(=O)c1c(C)sc2c1N(C(=O)CCl)c1cc(Cl)ccc1S2`, 2 µM (active); as for `CC[C@@H](C)C(NC(=O)OC(C)(C)C)c1cn([C@@H](Cc2ccc(O)cc2)C(=O)N2CCN(C(=O)OC(C)(C)C)CC2)nn1` (some centres undefined), 8.91 µM (active). For `Cc1[nH]c(=O)c(C(=O)/C=C/c2ccccc2F)c2c1CCCC2` the value was 5.62 µM (active); for `COc1ccccc1/C=C/C(=O)c1ccccc1`, 14.1 µM (active). As for `O=C1CS/C(=N/N=C\c2ccn[nH]2)N1`, the figure is 10 µM (active). As for `CC(=O)N1CCSc2ccc(S(=O)(=O)Nc3ccc(C)cc3)cc21`, the Potency is 12.6 µM (active). For `Cc1ccc(C(=O)C[n+]2ccccc2C)cc1[N+](=O)[O-]` the value was 11.2 µM (active); for `CC(C)C1C(=O)CC(c2ccccc2)NC1c1ccccc1` (centres undefined), 15.8 µM (active); for `CC(Oc1cccc(Cl)c1)C(=O)Nc1cc(S(=O)(=O)N2CCOCC2)ccc1N1CCCCC1` (centres undefined), 3.98 µM (active). On to `CCOC(=O)C1CCN(C(=O)C(=O)Nc2ccc3nc4n(c(=O)c3c2)CCCCC4)CC1`, for which the Potency is 7.08 µM (active). For `CC1CCN(C(=O)C2CCCN(c3ncnc4c3nc3n4CCCCC3)C2)CC1` (centres undefined) the value was 11.2 µM (active); for `COc1ccc(C(=O)Nc2c(N)nc(SCC(=O)Nc3ccc(NC(C)=O)cc3)[nH]c2=O)cc1OC`, 12.6 µM (active); for `Cc1oc(-c2ccccc2Cl)nc1Cn1cccc1C1=NC(c2ccccc2)CO1` (centres undefined), 12.6 µM (active). For the molecule `Cc1ccc(CNS(=O)(=O)c2ccc(C)s2)cc1`, the Potency result was “inactive”. In the case of `O=C(/C=C/c1ccccc1)c1ccc(NC2=NCCCS2)cc1`, the Potency is 14.1 µM (active).

As for `COc1ccc(C(=O)/C=C/c2ccccc2)c(OC)c1`, the Potency is 7.94 µM (active). As to `O=C(Nc1ccc(N2CCN(C(=O)c3ccccc3)CC2)cc1)c1ccc([N+](=O)[O-])o1`, the Potency is 3.16 µM (active). For `O=C(CNC(=O)c1cccc(S(=O)(=O)N2CCc3ccccc32)c1)Nc1ccc(F)c(F)c1F` the value was 11.2 µM (active). `Cc1ccc(S(=O)(=O)Nc2cccc3cccnc23)cc1`: the Potency was 5.62 µM (active). With `Cc1cccc(NC(=S)/N=C(\N)Nc2nc(C)c3ccccc3n2)c1`, the Potency was 12.6 µM (active). For `CSc1nc(C)c(C(=O)C[n+]2ccc(C)cc2)cc1C#N` the value was 14.1 µM (active); for `c1ccc2c(c1)Nc1cc3ccccc3cc1S2`, 3.98 µM (active); for `CN1c2ccccc2-c2nc3ccccc3n2C1c1cccs1` (centres undefined), 4.47 µM (active). Regarding `CCOC(=O)C1CCCCN1Cc1cccc(OCc2ccccc2)c1` (centres undefined), the Potency was 12.6 µM (active). As for `CCCn1c(CN2CCN(C(=O)OCC)CC2)nc2cc(NC(=O)C(C)C)ccc21`, the figure is 10 µM (active); as for `Cc1ccc2c(c1)C1CC(C)(O2)N(c2cccc(C(=O)N3CCN(c4ccccn4)CC3)c2)C(=O)N1` (centres undefined), 12.6 µM (active); as for `Clc1ccccc1Cn1c(/C=C/c2ccco2)nc2ccccc21`, 11.2 µM (active). For `Cc1ccc(-n2ncc3c2CC(C)(C)CC3NC(=O)c2c(C)noc2C)cc1` (centres undefined) the value was 12.6 µM (active); for `COc1cc2c(cc1OC)CN(C(=O)c1cc(C3CC3)nn1-c1ccccc1)CC2`, 12.6 µM (active).

As for `Cc1ccc(C(=O)C(C(=O)/C=C/c2ccccc2)=C2SCCCS2)cc1`, the Potency is 7.94 µM (active). On to `O=c1cc(CSc2nc(NCc3ccccc3)c3ccccc3n2)nc2ccc(Cl)cn12`, for which the Potency is 3.55 µM (active). For `Cc1ccc(/C=N/NC(=O)CSc2nc3ccccc3c(=O)n2-c2ccccc2C)s1` the value was 6.31 µM (active); for `CCCCNC(=O)c1onc(CSc2ccc(Cl)cc2)c1C(=O)O`, “inactive”.

With `CCOC(=O)Cn1c(S(=O)(=O)Cc2cccc(F)c2)nc(-c2ccccc2)c1-c1ccccc1`, the Potency was 7.08 µM (active). With `CN1CC2=Cc3ccccc3OC23Oc2ccccc2C=C3C1`, the Potency was 3.16 µM (active). As for `CCOC(=O)C1(Cc2cccc(Cl)c2)CCCN(C(=O)C(C)(C)C)C1` (centres undefined), the figure is 15.8 µM (active). For `Cc1ccc(Cl)cc1N1CCN(c2cccc[n+]2C)CC1` the value was 2 µM (active); for `COc1ccc(CCN2CCCn3c2nc2c3c(=O)n(Cc3ccccc3F)c(=O)n2C)cc1OC`, 2.24 µM (active); for `CCn1c(=O)c(CCC(=O)N2CCOCC2)c(C)c2c(C)nn(-c3ccccc3)c21`, 10 µM (active).

In the case of `O=C(Cc1n[nH]c(=O)c2ccccc12)OCc1c(Cl)cccc1Cl`, the Potency entry was “inactive”. For `O=S(=O)(c1cccs1)N1CCN(c2ccnc3cc(Cl)ccc23)CC1` the value was 4.47 µM (active); for `COc1ccc(/C=N/NC(=O)c2cc(-c3ccccc3)nc3ccccc23)cc1O`, “inactive”. As for `CCc1ccccc1Nc1nc(N)nc(COC(=O)CCC(=O)c2ccc(F)cc2)n1`, the figure is 2.51 µM (active); as for `CCN(CC)CCOC(=O)c1ccc(NC(=O)C(C)NC(=O)C23CC4CC(CC(C4)C2)C3)cc1` (centres undefined), 12.6 µM (active). For `O=C(Nc1ccccc1SCC1CSc2nc3ccccc3c(=O)n21)c1ccccc1Cl` (centres undefined) the value was 11.2 µM (active). As to `Cc1ccc(-c2csc3nc[nH]c(=O)c23)cc1`, the Potency entry is “inactive”.

Regarding `Cc1ccc(CN(Cc2ccccn2)C(=O)Nc2ccc(C)c(C)c2)cc1`, the Potency is 15.8 µM (active). For `CCC(=O)c1ccc(OCC(=O)NCC2(N3CCCCC3)CCCCC2)cc1` the value was 14.1 µM (active); for `O=C(CSc1c2c(nc3ccc(Cl)cc13)CCCC2)NCCCN1CCOCC1`, 10 µM (active). As to `Cc1cc(=O)n2nc(N3CCC(C(=O)NCc4ccc(Cl)cc4)CC3)sc2n1`, the Potency is 10 µM (active).

In the case of `Cc1ccc(C(=O)NC2CCCC2)cc1S(=O)(=O)N1CCCCC1`, the Potency was 8.91 µM (active). For `COc1ccc(NC(=O)NC2CCCCCCC2)c(OC)c1` the value was 11.2 µM (active).
